Source: PubChem BioAssay
RE007 growth inh = less growth of the S. pombe RE007 Vpr strain. S. pombe RE007 Vpr strain, BacTiter-Glo ATP luminescence, 24 h. Potency, µM (top dose mostly 92.2 µM), for inactives: at the top dose activity change, negative = less growth, most hits filed as inhibitors. hit rate 0.21% among 360,000. AID 651644; active = well fitted falling curve with a large enough effect; inconclusive = small, poorly fitted or top-dose-only effect; inactive = no such curve, though single readings can be large or run the other way; note: % is set by controls: 0 for no effect and ±100 for the full control effect; nearly all actives have a fitted effect of over 50% in size
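Fission yeast RE007 carrying one integrated HIV-1 vpr copy, seeded at OD 0.01 in PMG+AL medium with 23 nL pinned compound. Grown 24 h at 30 degrees; viability read by BacTiter-Glo luminescence after 5 min.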
Pf growth 96h = P. falciparum growth inhibition at 96 hours | Potency, µM (titrated, usually from 28.7 µM), for inactives: top-dose activity change, negative = inhibition, hits mostly inhibitors | AID 504834 | P. falciparum luciferase reporter growth, 96 h | hit rate 6.9% among 320,000; note: % is set by controls: 0 for no effect and ±100 for the full control effect
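P. falciparum expressing integrated firefly luciferase grown in erythrocytes (2% hematocrit, 0.05% parasitemia final) with compounds for 96 hours at 37 C, 5% CO2. Growth inhibition read as loss of luminescence after adding luciferase detection reagent.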
Pf growth 48h = P. falciparum growth inhibition at 48 hours (one generation); Potency, µM (highest dose often 28.7 µM), without a hit: at the top dose activity change, negative = inhibition, hits mostly inhibitors; P. falciparum luciferase growth in erythrocytes, 48 h; hit rate 5.9% among 310,000; AID 504832; note: % is set by controls: 0 for no effect and ±100 for the full control effect
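Growth was read as firefly luciferase luminescence after a 48 h, 37 C, 5% CO2 exposure of compounds to reporter-bearing P. falciparum cultures (0.1% parasitemia, 2% hematocrit final) in Albumax-supplemented RPMI 1640.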
NS1 inh = blocks influenza NS1 protein function; Potency, µM (titrated, usually from 46.1 µM), inactives show at the highest dose activity, positive = more growth; hit rate 0.4% among 270,000; AID 2326; calls by dose curve; note: actives are rising curves; nearly all actives have a fitted effect of over 50% in size
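S. cerevisiae expressing influenza A NS1, grown in glucose, washed, then diluted 1:100 into pH 6.0 -URA galactose medium with 23 nl compound. Growth recovery read as OD600; NS1-free strain serves as control.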
SARS PLP yeast = SARS-CoV PLP inhibition in yeast | S. cerevisiae expressing SARS-CoV PLpro, growth rescue | Potency, µM (series often up to 32.9 µM), for inactives: at the top dose activity, positive = growth rescue, most hits filed as activators | hit rate 0.19% among 330,000 | AID 485353; calls by dose curve; note: 0% is about no effect; nearly all actives have a fitted effect of over 55% in size
The depositor's hits bear a star; i = inactive; ? = inconclusive; . = no result given; [ ] = dose if it differs, or a comment. Compounds with a hit are over-represented: about 9.5% of the library has one in this group of screens. Unless noted, calls come from the whole dose curve; as a rule, active = well fitted inhibition curve with a large enough effect; inconclusive = small, poorly fitted or top-dose-only effect, or another doubt; inactive = no such curve, though single readings can be large or run the other way. Potency is the fitted concentration of half-maximal effect.

SMILES | RE007 growth inh | Pf growth 96h | Pf growth 48h | NS1 inh | SARS PLP yeast
Cc1c(C(=O)NCC2COc3ccccc3O2)oc2ccc(S(=O)(=O)N(C)C3CCCCC3)cc12 (stereo not drawn) | 5% | . | 9.3µM* | 22% | 0%
Cc1ccc(S(=O)(=O)N2C[C@H]3N(C(=O)OC(C)C)N(C(=O)OC(C)C)C[C@H](OC(=O)Nc4cccs4)[C@@]3(O)C2)cc1 | -2% | . | . | . | .
Cc1cccc(OCc2nnc(SCC(=O)NC3CCCCC3)n2C)c1 | -4% | -6% | -3% | 3% | 0%
COc1ccc2c(c1)C=C(CN1CCN(C3CCCC3)C(CCO)C1)CO2 (stereo not drawn) | 3% | 25% | -10% | 3% | -1%
COc1cccc(/C=N/NC(=O)c2cc3cc([N+](=O)[O-])ccc3s2)c1O | 0% | ? | 4.1µM* | 16% | ?
COc1ccc(NC(=O)CN2C(=O)NC3(CC(C)CC(C)(C)C3)C2=O)cc1S(=O)(=O)N1CCCCC1 (stereo not drawn) | -14% | ? | 13µM* | . | .
COc1ccc(CN(C)C[C@H]2OCc3cnnn3CCCC(=O)N([C@H](C)CO)C[C@@H]2C)cc1 | -4% | . | . | . | .
COc1ccc(/C=C2\SC(=S)N(CCC(=O)Nc3cccc(C(=O)O)c3)C2=O)cc1 | -7% | 33% | 20% | -2% | 2%
CCOC(=O)CSC1=Nc2ccccc2C2=NC(CC(=O)NCc3ccc4c(c3)OCO4)C(=O)N12 (stereo not drawn) | -14% | 31% | 4.1µM* | 11% | 2%
CCOC(=O)C1(Cc2cccc(Cl)c2)CCCN(C(=O)c2cccnc2)C1 (stereo not drawn) | -10% | 4.7µM* | 16% | 4% | 1%
CC1CCN(Cc2cc(=O)oc3ccc4ccccc4c23)CC1 | 1% | 8.3µM* | 7.4µM* | -9% | -2%
O=C(O)C1CCN(c2nc(-c3ccccc3)nc3c2oc2ccccc23)CC1 | -1% | 12µM* | ? | -82% | -15%
O=C1NC(c2ccccc2)C(C(=O)c2cccs2)=C1O (stereo not drawn) | 14% | 12µM* | 13% | -7% | -2%
COc1cccc(CN2CCN(C(=O)c3ccc(-c4ccccc4)cc3)CC2)c1OC | -1% | 2.9µM* | -23% | -9% | -1%
COc1ccc(OC)c(-c2nc(C(=O)NCC3CCCO3)cc3c2[nH]c2ccccc23)c1 (stereo not drawn) | 5% | ? | ? | 8% | -26%
COc1ccc(C2c3[nH]c4ccccc4c3C[C@H]3C(=O)N(c4ccccc4C(=O)NCCN4CCOCC4)C(=O)N23)cc1 (stereo partly drawn) | -9% | ? | 13µM* | -6% | 3%
FC(F)Sc1ccc(-n2c(-c3ccc(Cl)cc3)c[n+]3c2CCC3)cc1 | -10% | ? | ? | . | 0%
CC1CC(C)CN(C(=O)CCC(=O)Nc2nnc(C3CCCCC3)s2)C1 (stereo not drawn) | 3% | ? | ? | 8% | 0%
c1cncc(CSc2nnc(-c3cccnc3)n2Cc2ccco2)c1 | . | 32% | 17% | 5% | -5%
Cc1ccc(-c2nn3c(C)nnc3c3ccccc23)cc1S(=O)(=O)NCc1ccccc1 | 5% | 8.3µM* | ? | 6% | -6%
CC(CCc1ccc(O)cc1)NCCc1ccc(O)c(O)c1 (stereo not drawn) | 6%[18.4 µM] | 1.5µM* | ? | 6% | .
CCOC(=O)N1CCN(C(=O)c2c[nH]c3ccc(S(=O)(=O)N(C)c4ccc(OCC)cc4)cc3c2=O)CC1 | 6% | 13µM* | 24% | -15% | -1%
CCOC(=O)C1(Cc2ccccc2C)CCCN(S(=O)(=O)c2cccnc2)C1 (stereo not drawn) | 4% | 10µM* | 9.3µM* | -6% | -4%
CC[n+]1c(C=C2C=C(C)OC(C)=C2)sc2ccccc21 | ? | ? | ? | . | -2%
C#CCOCCOCCOCCNc1nc(N2CCN(C(=O)CCCCCCCCCCNC(=O)Cn3cc(C[C@@H](C)O)nn3)CC2)nc(N2CCN(C(=O)CCCCCCCCCCNC(=O)[C@H](CCCCN)n3cc(C[C@@H](C)CC)nn3)CC2)n1 | -2% | 0.47µM* | 0.33µM* | . | -1%
SMILES | RE007 growth inh | Pf growth 96h | Pf growth 48h | NS1 inh | SARS PLP yeast
COc1ccc(OC)c(NC(=O)C2(C)CCN2CCOc2ccccc2)c1 (stereo not drawn) | 0% | . | . | . | .
COC(=O)C(C)n1cnc2c(nnn2-c2ccc(OC)cc2)c1=O (stereo not drawn) | 8% | 4.1µM* | 14% | 7% | 12%
O=[N+]([O-])c1ccc(Nc2nc(N/N=C\c3ccc4c(c3)OCO4)nc(N3CCCCC3)n2)cc1 | 4% | 2.6µM* | 2.1µM* | 13% | 1%
O=c1c2ccccc2nc(CSc2nnnn2-c2ccccc2)n1-c1ccccc1Cl | 4% | 12µM* | ? | 22% | 24%
COCCCN1Cc2cccc(C(=O)O)c2C1=O | 1% | 8.3µM* | . | -4% | 6%
COc1ccccc1CNC(=O)COC(=O)c1cccc(S(=O)(=O)N2CCOCC2)c1 | -11% | 10% | 2% | . | .
COc1ccc(NC(=O)c2nnn(CC(=O)Nc3ccc4c(c3)OCO4)c2N)cc1OC | 2% | ? | 31% | 1% | -2%
COc1ccc(-n2c(-c3ccc(Br)cc3)c[n+]3c2SC(C)C3)cc1 (stereo not drawn) | -11% | ? | 0.33µM* | . | 3%
c1ccc(-c2csc(-n3cccn3)n2)cc1 | 1% | 72% | i | . | -2%
CCCCN1C(=O)NC(c2ccc(OC)cc2)C(C(=O)OCc2ccccc2)=C1C (stereo not drawn) | 2% | 5.2µM* | ? | -6% | 1%
Cc1nc(NC(=O)C(C)(C)C)sc1C(=O)Cn1cc(-c2ccc(C(C)(C)C)cc2)nn1 | 1% | . | . | . | .
C/C(=C\c1cccc(Cl)c1Cl)C(=O)c1c(C)cc(C)[nH]c1=O | 0% | 19µM* | 0% | 0% | 0%
O=C(CNc1ccc(Br)cc1)c1ccc(Br)s1 | -11% | 30% | 10% | -30% | -3%
COc1cc(-c2[nH]ncc2CN(C)Cc2nonc2C)cc(OC)c1OC | 5% | 1.7µM* | ? | 5% | -1%
O=C(O)C[C@H](S)C(=O)O | . | . | . | -4% | .
O=C(O)c1cc([N+](=O)[O-])cc([N+](=O)[O-])c1N1CCN(c2cccc(C(F)(F)F)c2)CC1 | -10% | 26% | 15% | 7% | 0%
O=C(COc1ccc(C(=O)NCC2CCCO2)cc1)Nc1cccc(C(F)(F)F)c1 (stereo not drawn) | 3% | ? | ? | . | 3%
C[C@H](CC(=O)O)C(C(=O)O)C(=O)O | . | . | . | -1% | .
CCC(=O)Nc1ccccc1Sc1ncnc2scc(-c3ccccc3)c12 | 4% | 4.7µM* | 13µM* | -34% | -16%
O=C(Nc1cc(-c2nc3ncccc3o2)ccc1Cl)c1ccc([N+](=O)[O-])o1 | -29% | 30% | ? | -5% | 0%
COC(=O)c1ccccc1NC(=O)Cn1nnc(-c2ccc3c(c2)OCO3)n1 | 0% | 0% | -20% | 24% | 2%
Cc1ccc(CNS(=O)(=O)c2c(C(=O)N3CCCCC3)c(C)n(C)c2C)cc1 | 6% | -13% | 16% | 0% | -2%
